# For part of these data: Entries with a potency or affinity are not part of this list.
# What was measured:
# Set-up in all cases: scale not given: direction of the effect not stated beside the values
# [1] = biological target: Protein translocase subunit SecA (Escherichia coli (strain K12)) (UniProt P10408); test: Assay to Identify E. coli SecA ATPase Inhibitors; format: functional; settings: 30 µM
# [2] = biological target: T1, Ubiquitin-activating enzyme e1, putative (Leishmania donovani (strain BPK282A1)) (UniProt E9BSI1); test: Leishmania donovani Ubiquitin Activating Enzyme (LdE1); format: functional; settings: 30 µM
# T1 sequence (whole entry): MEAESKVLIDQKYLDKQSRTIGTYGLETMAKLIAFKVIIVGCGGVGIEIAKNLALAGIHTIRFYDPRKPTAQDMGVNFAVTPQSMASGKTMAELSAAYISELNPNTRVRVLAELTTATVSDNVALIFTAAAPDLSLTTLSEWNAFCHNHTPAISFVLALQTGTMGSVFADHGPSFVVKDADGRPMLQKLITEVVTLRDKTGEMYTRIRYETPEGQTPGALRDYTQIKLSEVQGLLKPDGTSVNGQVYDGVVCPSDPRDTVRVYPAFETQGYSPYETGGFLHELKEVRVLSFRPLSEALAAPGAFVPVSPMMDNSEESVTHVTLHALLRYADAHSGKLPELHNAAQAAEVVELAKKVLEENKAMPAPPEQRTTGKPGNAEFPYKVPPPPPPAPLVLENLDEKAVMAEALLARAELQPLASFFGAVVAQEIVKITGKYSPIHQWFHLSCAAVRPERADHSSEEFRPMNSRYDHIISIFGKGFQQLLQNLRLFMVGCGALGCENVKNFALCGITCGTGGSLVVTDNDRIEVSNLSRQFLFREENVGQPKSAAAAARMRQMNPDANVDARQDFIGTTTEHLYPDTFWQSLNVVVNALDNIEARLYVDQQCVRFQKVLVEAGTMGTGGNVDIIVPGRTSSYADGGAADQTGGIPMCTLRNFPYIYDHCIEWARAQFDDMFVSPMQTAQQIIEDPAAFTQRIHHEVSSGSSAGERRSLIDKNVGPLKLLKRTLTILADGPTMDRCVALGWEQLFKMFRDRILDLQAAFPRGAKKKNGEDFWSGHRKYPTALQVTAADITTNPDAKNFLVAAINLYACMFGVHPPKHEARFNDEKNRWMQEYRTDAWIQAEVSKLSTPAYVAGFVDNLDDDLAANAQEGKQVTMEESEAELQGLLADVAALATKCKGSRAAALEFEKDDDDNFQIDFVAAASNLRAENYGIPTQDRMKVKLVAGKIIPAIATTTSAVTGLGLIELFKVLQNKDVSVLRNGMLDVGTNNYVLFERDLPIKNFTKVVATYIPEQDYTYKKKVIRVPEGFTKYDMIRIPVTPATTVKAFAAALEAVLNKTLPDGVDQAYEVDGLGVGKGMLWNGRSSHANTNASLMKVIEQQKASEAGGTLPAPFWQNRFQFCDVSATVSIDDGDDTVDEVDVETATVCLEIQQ
# [3] = biological target: AMP-activated protein kinase, AMPK (Homo sapiens) (UniProt P54646+O43741+P54619+Q9UGJ0+Q9Y478+Q13131+Q9UGI9); test: AMP-dependent Kinase enzyme assay. An in vitro enzyme assay that detects ADP turnover that is directly proportional to AMPK activity. This uses naive AMPK that is activated during the assay with MK-8722; format: functional; settings: 30 µM
# [4] = biological target: Sialic acid-binding Ig-like lectin 9 (Homo sapiens) (UniProt Q9Y336); test: Hs-Siglec9 ALPHAscreen SOP 20170721; settings: 10 µM
# Chain of Sialic acid-binding Ig-like lectin 9 (Homo sapiens) (Q9Y336 whole entry): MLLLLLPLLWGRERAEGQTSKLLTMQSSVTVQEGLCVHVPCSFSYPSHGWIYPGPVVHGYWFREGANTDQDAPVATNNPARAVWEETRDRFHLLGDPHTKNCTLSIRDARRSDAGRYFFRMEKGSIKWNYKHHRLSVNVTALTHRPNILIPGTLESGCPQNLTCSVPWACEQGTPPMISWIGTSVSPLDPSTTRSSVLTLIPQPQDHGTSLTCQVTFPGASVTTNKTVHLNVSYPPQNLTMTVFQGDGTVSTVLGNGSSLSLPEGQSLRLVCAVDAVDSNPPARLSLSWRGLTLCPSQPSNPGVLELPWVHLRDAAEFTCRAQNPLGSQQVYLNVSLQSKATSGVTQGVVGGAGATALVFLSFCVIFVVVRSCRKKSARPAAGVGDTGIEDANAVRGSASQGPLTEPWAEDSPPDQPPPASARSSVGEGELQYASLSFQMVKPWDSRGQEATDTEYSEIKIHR
# [5] = test system: Trypanosoma cruzi; test: Trypanosoma cruzi phosphomannomutase and mannose-1-phosphate guanylyltransferase assay; format: functional; settings: 10 µM
# [6] = biological target: T2, Arginase-2, mitochondrial (Homo sapiens) (UniProt P78540); test: in vitro enzyme assay to detect the production of urea directly proportional to the activity of Arginase II; format: functional; settings: 33.3 µM; further: in the data most compounds retested in dose-response had high values
# T2 sequence (whole entry): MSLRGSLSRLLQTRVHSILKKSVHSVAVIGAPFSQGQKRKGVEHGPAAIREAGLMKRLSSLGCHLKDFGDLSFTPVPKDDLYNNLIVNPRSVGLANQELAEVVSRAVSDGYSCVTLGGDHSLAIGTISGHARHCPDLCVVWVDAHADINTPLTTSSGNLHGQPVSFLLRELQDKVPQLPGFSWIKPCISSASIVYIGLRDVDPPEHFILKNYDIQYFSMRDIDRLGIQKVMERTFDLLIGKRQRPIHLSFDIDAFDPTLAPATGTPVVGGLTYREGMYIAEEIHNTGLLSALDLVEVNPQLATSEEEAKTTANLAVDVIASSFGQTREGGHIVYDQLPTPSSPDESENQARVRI
# [7] = biological target: T3, Proteasome subunit beta (Trypanosoma cruzi) (UniProt O96673); test: Trypanosoma cruzi proteasome chymotrypsin-like activity (TcProtChymo) assay.; further: in the data most compounds retested in dose-response had high values; format: functional; settings: 9.37 µM
# T3 sequence (whole entry): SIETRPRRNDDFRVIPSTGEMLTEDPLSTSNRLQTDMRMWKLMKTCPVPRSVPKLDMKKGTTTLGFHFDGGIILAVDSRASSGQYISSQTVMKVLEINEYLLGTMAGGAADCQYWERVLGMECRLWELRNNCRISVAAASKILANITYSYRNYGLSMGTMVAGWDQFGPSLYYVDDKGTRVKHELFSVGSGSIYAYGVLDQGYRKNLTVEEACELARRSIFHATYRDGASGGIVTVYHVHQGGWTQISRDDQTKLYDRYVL
# [8] = species: Homo sapiens; test: To identify inhibition of the IFN signalling (Jak-Stat) pathway via expression of an eGFP reporter gene under the control of an IFN-stimulated response element (ISRE) containing MxA promoter.; format: functional; settings: 30 µM
# [9] = biological target: T4, Tyrosyl-tRNA synthetase, putative (Trypanosoma cruzi (strain CL Brener)) (UniProt Q4DSP6); test: Trypanosoma cruzi tyrosyl tRNA synthetase (TcYRS) _High Tyrosine SOP; format: functional; settings: 30 µM; further: in the data most compounds retested in dose-response had high values
# T4 sequence (whole entry): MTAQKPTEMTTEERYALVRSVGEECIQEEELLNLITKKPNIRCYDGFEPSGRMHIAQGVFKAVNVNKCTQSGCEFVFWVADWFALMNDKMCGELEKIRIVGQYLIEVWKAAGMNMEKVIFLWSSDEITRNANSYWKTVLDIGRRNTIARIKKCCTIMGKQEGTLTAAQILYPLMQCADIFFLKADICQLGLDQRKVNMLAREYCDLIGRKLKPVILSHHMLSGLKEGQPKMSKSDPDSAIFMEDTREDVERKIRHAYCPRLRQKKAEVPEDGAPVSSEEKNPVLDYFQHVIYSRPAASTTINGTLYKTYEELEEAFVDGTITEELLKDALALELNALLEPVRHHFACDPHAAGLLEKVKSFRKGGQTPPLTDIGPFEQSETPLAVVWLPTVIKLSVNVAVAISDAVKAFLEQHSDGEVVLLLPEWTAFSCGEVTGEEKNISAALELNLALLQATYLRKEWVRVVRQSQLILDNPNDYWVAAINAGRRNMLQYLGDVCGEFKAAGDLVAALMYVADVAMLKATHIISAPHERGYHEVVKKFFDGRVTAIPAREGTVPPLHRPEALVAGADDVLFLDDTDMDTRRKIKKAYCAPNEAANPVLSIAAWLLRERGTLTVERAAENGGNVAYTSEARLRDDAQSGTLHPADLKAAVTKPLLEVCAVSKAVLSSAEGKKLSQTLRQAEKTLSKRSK
# [10] = biological target: T4, Tyrosyl-tRNA synthetase, putative (Trypanosoma cruzi (strain CL Brener)); test: Trypanosoma cruzi tyrosyl tRNA synthetase (TcYRS) SOP; format: functional; settings: 30 µM
# [11] = biological target: Chromo domain-containing protein 1 (Saccharomyces cerevisiae (strain ATCC 204508 / S288c) (Baker's yeast)) (UniProt P32657); test: ScCHD-1 Enzyme Inhibition Assay; format: functional; settings: 30 µM; further: in the data most compounds retested in dose-response had high values
# Chain of Chromo domain-containing protein 1 (Saccharomyces cerevisiae (strain ATCC 204508 / S288c) (Baker's yeast)) (P32657 whole entry, the tested form may be a part): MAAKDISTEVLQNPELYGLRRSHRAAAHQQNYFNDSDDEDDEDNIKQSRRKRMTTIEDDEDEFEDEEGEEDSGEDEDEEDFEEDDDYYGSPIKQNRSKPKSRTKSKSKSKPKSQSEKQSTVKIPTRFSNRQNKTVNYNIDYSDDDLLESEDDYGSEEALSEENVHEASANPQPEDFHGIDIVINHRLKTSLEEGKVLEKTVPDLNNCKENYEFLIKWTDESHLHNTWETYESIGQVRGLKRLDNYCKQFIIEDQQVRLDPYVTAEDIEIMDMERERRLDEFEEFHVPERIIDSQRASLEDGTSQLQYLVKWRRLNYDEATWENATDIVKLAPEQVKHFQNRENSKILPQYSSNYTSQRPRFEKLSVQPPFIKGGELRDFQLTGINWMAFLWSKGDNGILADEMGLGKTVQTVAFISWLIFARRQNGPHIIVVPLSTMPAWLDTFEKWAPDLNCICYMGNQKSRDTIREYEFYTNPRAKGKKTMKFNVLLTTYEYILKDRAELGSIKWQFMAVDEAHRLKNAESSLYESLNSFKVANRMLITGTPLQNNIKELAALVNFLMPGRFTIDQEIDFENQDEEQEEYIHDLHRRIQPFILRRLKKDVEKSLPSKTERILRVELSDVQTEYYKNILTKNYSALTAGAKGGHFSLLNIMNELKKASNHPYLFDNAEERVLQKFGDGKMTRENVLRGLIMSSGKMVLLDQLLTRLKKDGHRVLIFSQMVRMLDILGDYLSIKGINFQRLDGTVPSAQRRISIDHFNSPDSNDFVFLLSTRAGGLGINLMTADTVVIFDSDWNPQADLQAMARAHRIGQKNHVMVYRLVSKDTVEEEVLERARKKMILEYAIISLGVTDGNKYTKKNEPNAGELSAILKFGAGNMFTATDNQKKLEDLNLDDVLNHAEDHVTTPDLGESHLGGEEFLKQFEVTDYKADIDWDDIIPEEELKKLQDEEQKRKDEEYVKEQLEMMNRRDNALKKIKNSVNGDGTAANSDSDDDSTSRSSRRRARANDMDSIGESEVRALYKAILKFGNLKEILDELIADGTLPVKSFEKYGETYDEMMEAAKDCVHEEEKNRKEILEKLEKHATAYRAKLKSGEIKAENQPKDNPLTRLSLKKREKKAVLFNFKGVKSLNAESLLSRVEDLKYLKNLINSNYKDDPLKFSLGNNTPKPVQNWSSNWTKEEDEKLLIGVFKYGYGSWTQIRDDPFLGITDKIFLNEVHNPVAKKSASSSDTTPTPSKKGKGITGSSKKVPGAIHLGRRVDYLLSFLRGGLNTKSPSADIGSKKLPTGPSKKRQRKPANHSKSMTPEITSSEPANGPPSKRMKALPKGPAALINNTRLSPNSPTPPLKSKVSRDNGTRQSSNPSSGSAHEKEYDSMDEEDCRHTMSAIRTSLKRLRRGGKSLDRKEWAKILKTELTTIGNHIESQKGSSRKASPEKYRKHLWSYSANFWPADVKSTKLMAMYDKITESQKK
# Chain of Protein translocase subunit SecA (Escherichia coli (strain K12)) (P10408 whole entry): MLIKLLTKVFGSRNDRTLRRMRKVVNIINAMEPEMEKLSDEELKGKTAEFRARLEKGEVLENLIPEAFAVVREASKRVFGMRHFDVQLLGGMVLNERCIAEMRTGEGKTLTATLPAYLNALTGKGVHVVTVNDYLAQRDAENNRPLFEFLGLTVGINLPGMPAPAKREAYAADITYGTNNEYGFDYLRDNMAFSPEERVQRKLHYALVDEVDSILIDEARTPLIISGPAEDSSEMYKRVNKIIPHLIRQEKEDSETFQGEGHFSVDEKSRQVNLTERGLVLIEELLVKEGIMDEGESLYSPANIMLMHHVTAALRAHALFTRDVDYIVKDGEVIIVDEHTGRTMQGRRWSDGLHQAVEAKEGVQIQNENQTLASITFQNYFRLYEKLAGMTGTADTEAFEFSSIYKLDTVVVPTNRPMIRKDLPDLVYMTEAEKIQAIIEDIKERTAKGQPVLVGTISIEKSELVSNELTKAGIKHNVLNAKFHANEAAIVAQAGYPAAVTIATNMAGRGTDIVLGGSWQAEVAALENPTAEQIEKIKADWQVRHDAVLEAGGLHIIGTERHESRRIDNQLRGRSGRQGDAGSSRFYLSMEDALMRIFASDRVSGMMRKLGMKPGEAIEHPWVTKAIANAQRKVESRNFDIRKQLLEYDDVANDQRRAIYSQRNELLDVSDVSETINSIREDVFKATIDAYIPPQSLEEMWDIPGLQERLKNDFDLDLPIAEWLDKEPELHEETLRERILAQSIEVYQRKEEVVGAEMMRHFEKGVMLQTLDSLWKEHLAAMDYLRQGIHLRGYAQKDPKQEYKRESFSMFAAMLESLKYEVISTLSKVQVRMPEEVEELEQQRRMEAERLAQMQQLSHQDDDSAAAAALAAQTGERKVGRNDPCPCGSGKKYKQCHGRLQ
Structure (SMILES),Percent Effect [1],Percent Effect [2],Percent Effect [3],Percent Effect [4],Percent Effect [5],Percent Effect [6],Percent Effect [7],Percent Effect [8],Percent Effect [9],Percent Effect [10],Percent Effect [11]
O=C(C1=CC2(CCNCC2)c2ccccc21)N1CCCC1,-0.609%,2.67%,6.96%,-3.45%,-7.53%,-56.1%,7.52%,-19.8%,-3.12%,2.5%,-6.64%
CC(C)c1nc(C2CCCN2CC(=O)N2CCNC2=O)no1 (centres undefined),-3.33%,2.63%,-0.208%,-4.56%,5.26%,1.15%,1.34%,-5.94%,-0.49%,4.88%,-10.2%
O=C(c1cc(=O)[nH]c(=O)[nH]1)N1CCCCC1c1nc2cc(F)ccc2[nH]1 (centres undefined),-4.1%,1.39%,2.15%,-1.84%,1.07%,3.97%,6.14%,-12.1%,3.16%,7.69%,-2.87%
COc1c(C)cnc(CN2CCOC(Cn3nc(C)nc3C)C2)c1C (centres undefined),-3.44%,7.59%,-1.91%,11%,1.6%,4.94%,-8.11%,-11.7%,2.46%,-8.86%,0.784%
CC(=O)N(Cc1ncc(C)o1)C1CCN(CCNC2CCCCC2)C1 (centres undefined),-1.61%,2.7%,2.29%,-9.81%,-9.68%,0.744%,13%,18.4%,-2.15%,-3.7%,-7.63%
CN(C)C(=O)N1CCN(Cc2ccccc2)[C@@H]2CS(=O)(=O)C[C@@H]21,-0.429%,2.7%,-4.73%,3.84%,4.25%,-1.43%,10.9%,4.04%,7.94%,17.1%,-3.7%
CC(=O)Nc1nc(CN2CCCCC2Cn2cccn2)cs1 (centres undefined),-4.14%,5.26%,3.07%,-1.3%,-0.0974%,-1.18%,10.8%,20.7%,9.57%,15.6%,-6.41%
CCC1CCCCN1C(=O)c1ccc2[nH]nnc2c1 (centres undefined),0.483%,0%,-3.81%,-0.908%,-1.17%,3.33%,19.5%,1.34%,3.96%,-11%,-1.41%
COc1ccc(CN(C)CC2CCCN2c2cccnn2)cc1F (centres undefined),1.17%,15.6%,13.3%,-7.91%,-2.25%,-7.79%,13.8%,18.7%,7.62%,18.8%,-22.1%
